Source: PubChem BioAssay
Rows were chosen to be rich in hits. Some 1.5% of all compounds tested hit in one or more screens of this group.
EBV gp42 block: EBV gp42 inhibition. Q1HVG2. Fluorescence polarization binding assay, mP read-out. inhibition, % (tested at 21.74 µM). hit rate 0.42% among 220,000. AID 1085; in the data active = inhibition above about 50%
MCL1-BIM inh: MCL1-BIM-BH3 interaction inhibition (human). Q07820. inhibition, % at 10.9 µM. GST-MCL1 / FITC-Bim-BH3 fluorescence polarization. hit rate 0.68% among 320,000;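 active = inhibition above the mean inhibition of all tested compounds plus 3 SD, set per campaign, cut at about 40% in these data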;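 also: 0% = DMSO wells and 100% = unlabeled Bim-BH3 peptide control; higher means more loss of mP so more displacement of Bim peptide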
MEX-5 binding: C. elegans MEX-5 TCR-2 RNA binding activity; Q9XUB2; MEX-5/FITC-TCR2 RNA binding, fluorescence polarization; active compounds read low; activity score (negative = inhibition of binding), % at 10 µM; hit rate 0.38% among 300,000; AID 1832;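 active = inhibition past about -25% in most replicates, and total fluorescence under double the plate's negative control median, limit read from the data; inconclusive = replicates evenly split on the limit, or fluorescence at least double controls; inactive = too little inhibition in most replicates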;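 also: 0% = DMSO and -100% = 5 µM competing unlabeled TCR2 RNA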
Bcl-xL primary: inhibitors of human Bcl-xL. GST-Bcl-xL / FITC-Bim BH3 peptide fluorescence polarization. inhibition, % at 10.9 µM. hit rate 0.7% among 320,000;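 active = inhibition above the mean of all tested compounds plus 3 SD, cutoff set per campaign, cut at about 30% in these data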;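 also: 0% = DMSO wells and 100% = unlabeled Bim-BH3 peptide competitor; inhibitors lower millipolarization by displacing the labeled peptide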
GLD-1 RNA inh: GLD-1-TGE RNA interaction inhibition (C. elegans) | Q17339 | purified GLD-1 + fluorescein TGE RNA, fluorescence polarization | inhibition, % at 5.96 µM | hit rate 0.44% among 320,000;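 active = percent inhibition above a per-plate cutoff, the plate mean of test compounds plus 3 SD, cut at about 30% in these data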;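 also: 0% = DMSO wells with GLD-1 and probe and 100% = wells lacking GLD-1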
E coli Lon inh: E. coli protease La inhibition; P0A9M0; purified E. coli Lon protease, fluorescence polarization; inhibition, % at 7.94 µM; hit rate 0.42% among 360,000; in the data active = inhibition above about 13%, passing the limit was not always enough;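 also: 0% = enzyme with probe and DMSO and 100% = no enzyme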
Target sequence (P0A9M0 whole entry, looked up): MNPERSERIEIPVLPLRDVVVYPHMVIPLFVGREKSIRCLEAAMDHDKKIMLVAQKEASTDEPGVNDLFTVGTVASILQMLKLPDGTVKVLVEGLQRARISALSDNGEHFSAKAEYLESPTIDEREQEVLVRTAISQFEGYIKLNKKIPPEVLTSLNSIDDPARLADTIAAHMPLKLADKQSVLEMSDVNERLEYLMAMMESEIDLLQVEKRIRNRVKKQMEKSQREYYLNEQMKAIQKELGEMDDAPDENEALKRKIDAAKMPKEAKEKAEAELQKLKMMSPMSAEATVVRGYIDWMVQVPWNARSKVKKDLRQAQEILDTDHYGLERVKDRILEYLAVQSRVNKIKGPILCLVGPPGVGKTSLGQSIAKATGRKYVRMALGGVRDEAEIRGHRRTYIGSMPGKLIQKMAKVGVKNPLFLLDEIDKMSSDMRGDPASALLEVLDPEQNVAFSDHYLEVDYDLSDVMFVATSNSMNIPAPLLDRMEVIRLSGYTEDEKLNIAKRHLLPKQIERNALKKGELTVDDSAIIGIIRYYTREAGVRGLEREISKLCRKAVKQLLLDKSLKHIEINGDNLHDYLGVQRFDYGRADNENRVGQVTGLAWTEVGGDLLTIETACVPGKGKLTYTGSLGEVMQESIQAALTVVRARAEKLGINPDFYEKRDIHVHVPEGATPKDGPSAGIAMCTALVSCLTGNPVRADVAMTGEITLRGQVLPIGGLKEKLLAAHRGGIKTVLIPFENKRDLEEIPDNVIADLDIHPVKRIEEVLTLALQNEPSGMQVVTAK
Bcl-xL conf: counter-screen for MCL1 inhibitors: confirmation of human Bcl-xL inhibitors; AID 2166; inhibition, % at 10.9 µM; hit rate 54% among 1,700; GST-Bcl-xL / FITC-Bim BH3 peptide FP binding; shares compounds with MCL1-BIM inh;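 active = inhibition above a cutoff equal to the mean inhibition of all tested compounds plus 3 SD, cut at about 30% in these data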;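 also: 0% = DMSO wells and 100% = unlabeled Bim BH3 control peptide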
MCL1 BIM confirm: confirmation of human MCL1 and BIM-BH3 interaction inhibitors. shares compounds with MCL1-BIM inh. GST-MCL1 / FITC-Bim-BH3 fluorescence polarization. inhibition, % at 10.9 µM. AID 2168. hit rate 61% among 1,700;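 active = inhibition above the average of all tested compounds plus 3 SD, cut at about 40% in these data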;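 also: 0% = DMSO wells and 100% = unlabeled Bim-BH3 control peptide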
GLD1 RNA confirm: GLD-1 TGE RNA interaction inhibition, confirmation. shares compounds with GLD-1 RNA inh. GLD-1/FL-TGE RNA fluorescence polarization, biochemical. hit rate 10% among 550. AID 2459. inhibition, % at 5.96 µM;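 active = average inhibition across triplicates above the hit cutoff set in the primary screen, cut at about 32% in these data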;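 also: 0% = GLD-1 with RNA probe and DMSO and 100% = wells lacking GLD-1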
eLon confirm: E. coli Lon inhibition confirmation; shares compounds with E coli Lon inh; AID 602230; hit rate 31% among 1,400; purified E. coli Lon, fluorescence polarization; inhibition, % at 7.94 µM; in the data active = inhibition above about 16%;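 also: 0% = enzyme with probe and DMSO and 100% = no enzyme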
* = called active by the depositor; u = inconclusive; x = no result given; + = active, no number.

SMILES | EBV gp42 block | MCL1-BIM inh | MEX-5 binding | Bcl-xL primary | GLD-1 RNA inh | E coli Lon inh | Bcl-xL conf | MCL1 BIM confirm | eLon confirm | others
C[C@@H]1NS(=O)(=O)[C@H]2C[C@@H]3C=C[C@]2(O3)[C@H]1OC(=O)c1ccc(C(C)(C)C)cc1 | x | 3 | x | 1 | -2 | 0 | x | x | x
CSc1ccccc1NC(=O)CN(C)C(=O)c1c(C)nn(Cc2ccccc2)c1C | x | 14 | x | 2 | 1 | 1 | x | x | x
Cc1ccc(/C=C/C(=O)Nc2cccc3cccnc23)o1 | -10 | 84* | -7 | 78* | 68* | 70* | 32* | 40* | 30*
CC1=CC(c2ccccc2)n2nc(NC(=O)CCC(=O)O)nc2N1 (stereo not drawn) | -18 | 0 | 0 | 2 | 7 | 6 | x | x | x
CCn1c(C(=O)NC(C)c2ccc3c(c2)OCCO3)cc2sccc21 (stereo not drawn) | -8 | -2 | -2 | 4 | 3 | -1 | x | x | x
O=C1OC(Nc2cc(Br)cc3cccnc23)c2ccccc21 (stereo not drawn) | 2 | 90* | x | 64* | 11 | 42* | 56* | 68* | -4
CC(C)Cc1nnc(NC(=O)CN2C(=O)NC3(CC(C)CC(C)(C)C3)C2=O)s1 (stereo not drawn) | x | -7 | 2 | 0 | 1 | -2 | x | x | x
CCn1c(CSc2nccn2C)nc2cc(C(=O)O)ccc21 | 72* | 65* | -19 | 57* | 45* | 32* | 33* | 44* | -7 | GLD1 RNA confirm=40*
Cc1cccc(C)c1-n1nnnc1C(c1ccnc2ccccc12)N1CCN(C/C=C/c2ccccc2)CC1 (stereo not drawn) | x | x | x | x | x | -5 | x | x | x
Cc1cccc(OCC(=O)Nc2nnc(S(=O)(=O)N3CCCCCC3)s2)c1 | x | 7 | 0 | 7 | -2 | 1 | x | x | x
Cc1nc(Cl)c2c(n1)NC1=C(O2)C(=O)CCC1 | 136* | 198* | u | 165* | 168* | 84* | 146* | 175* | 144*
O=C1CC2(CCCCC2)CC(=O)N1CCc1ccccc1 | x | x | x | x | x | -2 | x | x | x
CCn1c2ccccc2c2cc([N+](=O)[O-])ccc21 | -21 | -4 | 2 | 0 | 9 | -5 | x | x | x
O=C1N=C(N2C=CC(=C3C=CNC=C3)C=C2)/C(=C/N=NC(=O)c2ccccc2O)S1 | x | 115* | -46* | 99* | 81* | 40* | 84* | 114* | 41*
COC(=O)c1ccc(CSC2=NC[C@@H]3[C@@H]4C(=O)N(Cc5ccccc5)C(=O)[C@@H]4[C@](C)(C(=O)OC)N23)cc1 | x | x | x | x | x | -1 | x | x | x
O=C(Nc1ncc(Cl)cc1Cl)c1c(F)cccc1Cl | -2 | -2 | 1 | 8 | 5 | 1 | x | x | x
COc1ccc2ccccc2c1C(O)c1nccn1C (stereo not drawn) | 60* | + | -4 | 173* | 145* | 55* | 164* | 197* | 168*
Cc1ccc(C(=O)N2CCCN(c3nc4cc5c(cc4cc3C#N)OCO5)CC2)cc1 | x | 98* | -5 | 87* | 58* | 73* | -3 | -5 | 5
O=C(C(Br)=Cc1ccccc1)c1ccccc1 | x | x | x | x | x | -11 | x | x | x
O=C(Cc1ccc(Cl)cc1)Nc1ccc(S(=O)(=O)Nc2ncccn2)cc1 | x | 7 | 1 | 5 | -6 | 4 | x | x | x
CCC(C)(C)NC(=O)CN(C(=O)CCC(=O)Nc1nccs1)c1ccc2c(c1)OCCO2 | x | 3 | -1 | 0 | 15 | 0 | x | x | x
O=C(Nc1ccc2nc(-c3ccco3)c(-c3ccco3)nc2c1)N1CCN(c2ccccn2)CC1 | -3 | 53* | -30* | 51* | 34* | 10 | 58* | 71* | x | GLD1 RNA confirm=-1
CC(=O)Oc1cc2c(c3ccccc13)CCC2=O | x | x | x | x | x | -9 | x | x | x
Cc1cc2ccccc2n1CCNC(=O)c1ccccc1 | 8 | 26 | x | 25 | 16 | 3 | x | x | x
COc1cccc2c1C(=O)c1c(O)c3c(c(O)c1C2=O)C[C@](O)(C(C)=O)C[C@H]3O[C@@H]1C[C@@H](N)[C@@H](O)[C@@H](C)O1 | x | + | u | + | + | + | + | + | +
SMILES | EBV gp42 block | MCL1-BIM inh | MEX-5 binding | Bcl-xL primary | GLD-1 RNA inh | E coli Lon inh | Bcl-xL conf | MCL1 BIM confirm | eLon confirm | others
C=C(C)c1cccc(C(C)(C)NC(=O)Nc2ccc(OC)nc2)c1 | x | 91* | -3 | 82* | 83* | 46* | 57* | 73* | 18*
O=[N+]([O-])c1ccc(CN2CCN(c3ccccc3)CC2)o1 | x | 7 | 2 | 6 | 7 | -2 | x | x | x
COc1ccc(NC(=O)CSc2nnc(-c3cccs3)n2N)c(OC)c1 | x | 4 | -2 | -1 | -5 | 2 | x | x | x
CSc1nsc(SCC(=O)Nc2ccc(C(=O)O)cc2)n1 | x | 4 | 0 | 6 | 0 | -6 | x | x | x
COC(=O)N/N=C/c1ccc([N+](=O)[O-])s1 | -3 | 0 | 0 | 3 | 1 | 3 | x | x | x
Nc1cccc(N2C(=O)c3cccc4c(N)ccc(c34)C2=O)c1 | x | + | u | + | 195* | + | + | + | +
Cc1cccn2c(=O)c(C=C(C#N)C#N)c(N3CCN(C)CC3)nc12 | x | 53* | -10 | 58* | 25 | 17* | 12 | 18 | 13
CCN=c1scc(C)n1/N=C/c1ccc(O)c(O)c1O | -6 | 52* | -17 | 15 | 5 | 25* | 33* | 57* | 22*
CCn1c(CSc2nnc3ccccn23)nc2cc(C(=O)O)ccc21 | 83* | 110* | -21 | 99* | 95* | 52* | 64* | 86* | 42* | GLD1 RNA confirm=32*
O=C(Oc1ccc2c(c1)O/C(=C\c1ccncc1)C2=O)c1ccccc1 | -2 | 93* | -10 | 81* | 75* | 24* | 23 | 54* | 32*
CCN1C[C@@H]2[C@@H]3C(=O)N(Cc4ccccc4)C(=O)[C@@H]3[C@](CC)(C(=O)OC)N2C1=NC | x | x | x | x | x | -3 | x | x | x
O=C1NC(=S)CN1c1ccccc1 | 3 | 79* | -15 | 70* | 69* | 33* | 26 | 30 | 16 | GLD1 RNA confirm=-3
COC(=O)[C@@]12CCCN1[C@H](c1ccc(-c3ccc(Cl)c(Cl)c3)c(OC)c1)[C@H]1C(=O)N(C)C(=O)[C@H]12 | x | x | x | x | 5 | -9 | x | x | x
CC(C)(C)c1ccc(C(=O)Nc2cccc3ncccc23)cc1 | x | 90* | -74* | 81* | 64* | 44* | 116* | 143* | 44*
CC(=O)c1cccc(OCC(O)CNCCOc2ccc(C)cc2)c1 (stereo not drawn) | x | -2 | 0 | 1 | -5 | -2 | x | x | x
